This is an account of results in PubChem BioAssay (NCATS).

Structures are written as SMILES. Where “and” joins values, the source holds several entries; their conditions need not be identical. Equal values may be shown once. Records with an inconclusive call do not appear. Calls of active or inactive are those of the source. Unless noted, calls follow the shape of the dose curve; as a rule, active = well fitted curve in the direction sought with a large enough effect; inconclusive = small, poorly fitted or top-dose-only effect, or another doubt; inactive = no such curve, though single readings can be large; an effect the other way counts as inactive or inconclusive.

A short description of experiment [1]: AP1 Signaling Pathway (AID 357; active = well fitted curve in either direction with a large enough effect, not every such curve was filed as active;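 also: ME-180 reporter cells stimulated with EGF at its EC50 level; % is scaled to controls: 0 for no effect and ±100 for the full control effect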). In a few lines:
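Modulation of EGF-driven AP-1 transcription was assessed with a beta-lactamase reporter in ME-180 cells. Compound and EC50 EGF were co-incubated 5 hours at 37 °C before 2.5-hour CCF4 loading at room temperature and dual-emission reading.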

Experiment [2] addresses Cytochrome P450 1A2 (Homo sapiens) (UniProt P05177). Briefly: p450-cyp1a2 (AID 410; calls by dose curve;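 also: -100% = full effect of reference inhibitor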). In a few lines:
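Luminescent demethylation readout: Luciferin-ME (100uM, equal to Km) turned over by 20nM CYP1A2 for 60 min at room temperature after NADPH regeneration addition, following 10 min compound preincubation. Normalization used 57 uM furafylline as full inhibition.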

Experiment [3] concerns the target Glucocorticoid receptor (Homo sapiens) (UniProt P04150). Briefly: GR-GFP Redistribution (AID 450;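 active = compounds whose dose series gives a full or clear partial fitted curve of increased nuclear translocation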; also: potency is read from the fitted curve at half-maximal effect). To be noted: U2OS GR-GFP nuclear translocation, laser cytometry, 2 h.
For experiment [4], the target named is Mitogen-activated protein kinase 10 (Mus musculus) (UniProt Q61831). The experiment can be described thus: JNK3 AlphaScreen Assay (AID 530; active = well fitted curve in either direction with a large enough effect, not every such curve was filed as active;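 also: kinase came from lysate of stimulated human HepG2 cells; signal reports phosphorylation of biotinylated GST-cJun 1-79 at Ser73 with 10 µM ATP; % is scaled to controls: 0 for no effect and ±100 for the full control effect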). In a few lines:
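Activity was read by AlphaScreen after JNK3-containing HepG2 lysate (cytokine pre-activated) phosphorylated biotinylated GST-cJun with 10 uM ATP at room temperature. Phospho-Ser73 cJun antibody with Protein-A acceptor beads provided detection.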
For orientation: In Alpha technology, singlet oxygen from a donor bead excites a nearby acceptor bead.

Experiment [5] has as its target 3',5'-cyclic-AMP phosphodiesterase 4B (Homo sapiens) (UniProt Q07343). Briefly: qHTS Assay for Inhibitors of PDE-IV (AID 607; active = well fitted activation curve with a large enough effect in the main read-out, with a control signal flat, not every such curve was filed as active; also: % of control where 0% means no effect). In a few lines:
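Live HEK293 cells with a modified cyclic nucleotide-gated (CNG) channel report intracellular cAMP via membrane-potential dye fluorescence (ex 535/em 590 nm). Endogenous PDE-IV was targeted. Compounds were tested at up to 22.9 uM final; RO 20-1724 100 uM served as control.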
(In general: In qHTS, concentration-response curves come from the screen itself.)

The nature of experiment [6]: qHTS Assay for Lipid Storage Modulators (AID 1519; calls by dose curve). To be noted: Drosophila S3 cells, BODIPY lipid droplet/cell ratio, laser cytometry, cells loaded with oleic acid; for activity change, negative = inhibition: at 25.7 µM (top of the series). In a few lines:
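Cells seeded at 5,000 per well were treated with compounds over a concentration series and loaded with oleic acid (400 uM, as added). Lipid droplet fluorescence (488 nm excitation, 500-530 nm channel) was read by laser-scanning cytometry and normalized to 20 uM Triacsin C.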

The target in experiment [7] is ATP-dependent 6-phosphofructokinase (Trypanosoma brucei brucei) (UniProt O15648). Briefly: qHTS Assay to Find Inhibitors of T. brucei phosphofructokinase: hit validation (AID 492961).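 Also: luminescence reports ADP formed as PFK phosphorylates fructose-6-phosphate with ATP; % is scaled to controls: 0 for no effect and ±100 for the full control effect.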 In a few lines:
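Compounds titrated; %activity normalized to 0x and 1x enzyme controls, curve-fitted. Readout: ADP-Glo luminescence after 45 min room-temperature reaction of 1.25 nM PFK, 0.1 mM ATP, 0.5 mM F6P, pH 8.0.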

The target in experiment [8] is Luciferin 4-monooxygenase (Photinus pyralis) (UniProt P08659). The experiment can be described thus: Biochemical firefly luciferase enzyme assay for NPC (AID 624030).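 Also: purified P. pyralis luciferase at 10 nM with luciferin and ATP substrate; 0% = DMSO and -100% = full luciferase inhibition by PTC124 control; nearly all actives have a fitted effect of over 70% in size.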 In a few lines: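 Purified P. pyralis luciferase at 10 nM in 50 mM Tris Acetate (final), luminescence read within 5 minutes of enzyme addition to compounds. Activity normalised to PTC124 versus DMSO; concentration-response curves classed by r2, magnitude and activity.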
Chain of Luciferin 4-monooxygenase (Photinus pyralis) (P08659 whole entry, looked up): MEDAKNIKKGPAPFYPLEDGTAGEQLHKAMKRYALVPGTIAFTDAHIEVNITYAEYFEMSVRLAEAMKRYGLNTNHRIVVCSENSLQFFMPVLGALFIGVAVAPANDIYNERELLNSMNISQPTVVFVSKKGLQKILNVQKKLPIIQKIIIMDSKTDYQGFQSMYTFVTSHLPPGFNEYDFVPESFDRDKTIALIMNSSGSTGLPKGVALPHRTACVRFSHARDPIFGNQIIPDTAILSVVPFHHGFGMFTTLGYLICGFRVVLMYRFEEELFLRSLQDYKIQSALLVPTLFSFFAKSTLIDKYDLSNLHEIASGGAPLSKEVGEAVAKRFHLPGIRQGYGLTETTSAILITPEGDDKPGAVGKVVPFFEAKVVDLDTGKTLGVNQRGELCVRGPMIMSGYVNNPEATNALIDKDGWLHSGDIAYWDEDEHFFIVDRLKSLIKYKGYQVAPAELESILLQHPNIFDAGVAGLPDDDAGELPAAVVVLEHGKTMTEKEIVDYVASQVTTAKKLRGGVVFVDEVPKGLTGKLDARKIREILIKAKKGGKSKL

Experiment [9] can be described thus: qHTS profiling for inhibitors of Plasmodium falciparum proliferation (AID 504749).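 Also: 0% = DMSO vehicle and full inhibition = artemisinin control; nearly all actives have a fitted effect of over 60% in size.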 To be noted: P. falciparum in erythrocytes, SYBR Green DNA, 72 h, at 12.8 µM (top of the series). In a few lines: (§1)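 Each compound contacts P. falciparum-infected red blood cells for 72 h at 37 C; lysis buffer (Tris, EDTA, saponin, Triton X, SYBR Green I) is added and fluorescence measured next morning; values normalized to controls.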

Another experiment concerns C2A. The experiment is described as above. Conditions: P. falciparum in erythrocytes, SYBR Green DNA, 72 h; series mostly up to 12.8 µM. In a few lines: as §1
Another experiment relates to CP191. Described as above. To be noted: P. falciparum in erythrocytes, SYBR Green DNA, 72 h; series mostly up to 12.8 µM. In a few lines:
as §1

In a further experiment the test system is CP238. The description is as above. Conditions: P. falciparum in erythrocytes, SYBR Green DNA, 72 h; series mostly up to 12.8 µM. In a few lines:
as §1

The test system of the next experiment is CP256. Described as above. Conditions: P. falciparum in erythrocytes, SYBR Green DNA, 72 h; series mostly up to 12.8 µM. In a few lines:
as §1

The next experiment concerns FAB9. Described as above. Conditions: P. falciparum in erythrocytes, SYBR Green DNA, 72 h; series mostly up to 12.8 µM. In a few lines:
as §1

For the next experiment, the system named is JCK. The description is as above. To be noted: P. falciparum in erythrocytes, SYBR Green DNA, 72 h; series mostly up to 12.8 µM. In a few lines: as §1
Another experiment relates to SC27B. The experiment is described as above. To be noted: P. falciparum in erythrocytes, SYBR Green DNA, 72 h; series mostly up to 12.8 µM. In a few lines: as §1
The nature of experiment [10]: NFAT Signaling Pathway (AID 444; active = well fitted curve in either direction with a large enough effect, not every such curve was filed as active;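 also: carbachol stimulus at about its EC50 of 1 µM final; % is scaled to controls: 0 for no effect and ±100 for the full control effect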). To be noted: Jurkat NFAT-bla M1, carbachol, beta-lactamase ratio, 5 h. In a few lines:
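Jurkat cells with NFAT-driven β-lactamase reporter and co-expressed M1 receptor, stimulated with carbachol (final 1 uM, ~EC50), compound titration, 5 h at 37 °C. CCF4 loaded 1 h at RT; 460/530 nm ratio gave %activity and AC50.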

The nature of experiment [11]: Stat Signaling Pathway (AID 446; active = well fitted curve in either direction with a large enough effect, not every such curve was filed as active). In a few lines: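 Overnight-plated ME-180 cells bearing a STAT Inducible Element beta-lactamase reporter; 5 h co-exposure to compound and 40 pM IL-6; values normalized to 300 pM IL-6 and 125 nM JAK inhibitor controls.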
The target of experiment [12] is Glucocorticoid receptor (Homo sapiens) (UniProt P04150). Briefly: GR-EFC Redistribution (AID 451; calls by dose curve; also: potency is read from the fitted curve at half-maximal effect). Conditions: CHO-K1 GR-EFC translocation, beta-gal luminescence, 2 h. In a few lines:
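CHO-K1 cells expressing nuclear EA and GR-ED fragments of b-gal; compounds titrated up to 46 uM final, 2 h at 37 C. GR nuclear translocation read as complemented b-gal luminescence after 1 h RT detection.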

The target in experiment [13] is Ubiquitin carboxyl-terminal hydrolase 1 (Homo sapiens) (UniProt O94782). The experiment can be described thus: Inhibitors of USP1/UAF1: Pilot qHTS (AID 504865).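 Also: rhodamine fluorescence freed from ubiquitin-rhodamine substrate followed over time; top concentration of the series differs between compounds; % is scaled to controls: 0 for no effect and ±100 for the full control effect; nearly all actives have a fitted effect of over 35% in size.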 In a few lines:
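USP1/UAF1 complex at 1 nM preincubated 15 min at room temperature with compound, then Ub-Rho substrate added at 150 nM final. Fluorescence (480/540 nm) read kinetically in 50 mM HEPES pH 7.8, 0.5 mM EDTA, 1 mM TCEP, 0.1 mg/ml BSA, 0.01% Tween-20.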

[14] abbreviates: measured here: cell count channel max response.
Where [15] appears, read: measured here: lipid channel max response.
Setting [16] is: at 17.2 µM (top of the series) unless noted.

Chain of 3',5'-cyclic-AMP phosphodiesterase 4B (Homo sapiens) (Q07343 whole entry, looked up): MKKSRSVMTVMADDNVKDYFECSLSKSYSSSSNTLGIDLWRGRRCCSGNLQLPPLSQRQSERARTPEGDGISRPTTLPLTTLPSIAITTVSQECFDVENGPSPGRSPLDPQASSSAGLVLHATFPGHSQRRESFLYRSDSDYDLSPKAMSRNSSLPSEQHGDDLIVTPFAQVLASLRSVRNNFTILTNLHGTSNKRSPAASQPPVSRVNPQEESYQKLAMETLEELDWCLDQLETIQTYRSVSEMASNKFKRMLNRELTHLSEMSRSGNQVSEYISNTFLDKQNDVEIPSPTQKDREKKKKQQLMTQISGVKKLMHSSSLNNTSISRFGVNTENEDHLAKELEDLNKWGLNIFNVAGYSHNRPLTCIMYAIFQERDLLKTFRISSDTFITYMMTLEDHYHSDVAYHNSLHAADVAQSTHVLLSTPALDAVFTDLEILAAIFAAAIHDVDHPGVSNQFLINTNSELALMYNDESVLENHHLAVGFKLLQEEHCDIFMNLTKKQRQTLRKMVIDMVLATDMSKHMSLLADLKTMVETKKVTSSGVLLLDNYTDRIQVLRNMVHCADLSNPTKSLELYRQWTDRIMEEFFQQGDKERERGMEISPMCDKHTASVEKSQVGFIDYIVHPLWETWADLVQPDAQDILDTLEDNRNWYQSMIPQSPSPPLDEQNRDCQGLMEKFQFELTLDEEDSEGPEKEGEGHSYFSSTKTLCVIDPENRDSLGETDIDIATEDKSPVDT
Chain of ATP-dependent 6-phosphofructokinase (Trypanosoma brucei brucei) (O15648 whole entry, looked up): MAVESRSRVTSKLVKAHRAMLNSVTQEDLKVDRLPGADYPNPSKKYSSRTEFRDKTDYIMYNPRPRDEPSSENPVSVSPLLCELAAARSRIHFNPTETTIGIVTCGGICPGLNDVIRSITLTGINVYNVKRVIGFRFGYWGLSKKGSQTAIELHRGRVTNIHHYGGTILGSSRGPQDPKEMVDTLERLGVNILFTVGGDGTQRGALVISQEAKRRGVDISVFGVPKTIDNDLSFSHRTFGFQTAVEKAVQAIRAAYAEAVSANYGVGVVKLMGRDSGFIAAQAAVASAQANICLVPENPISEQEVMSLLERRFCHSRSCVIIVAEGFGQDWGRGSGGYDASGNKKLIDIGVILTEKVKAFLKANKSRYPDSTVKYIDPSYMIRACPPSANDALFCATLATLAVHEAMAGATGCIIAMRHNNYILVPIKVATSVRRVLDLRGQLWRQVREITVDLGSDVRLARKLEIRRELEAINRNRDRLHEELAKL
Chain of Glucocorticoid receptor (Homo sapiens) (P04150 whole entry, looked up, the tested form may be a part): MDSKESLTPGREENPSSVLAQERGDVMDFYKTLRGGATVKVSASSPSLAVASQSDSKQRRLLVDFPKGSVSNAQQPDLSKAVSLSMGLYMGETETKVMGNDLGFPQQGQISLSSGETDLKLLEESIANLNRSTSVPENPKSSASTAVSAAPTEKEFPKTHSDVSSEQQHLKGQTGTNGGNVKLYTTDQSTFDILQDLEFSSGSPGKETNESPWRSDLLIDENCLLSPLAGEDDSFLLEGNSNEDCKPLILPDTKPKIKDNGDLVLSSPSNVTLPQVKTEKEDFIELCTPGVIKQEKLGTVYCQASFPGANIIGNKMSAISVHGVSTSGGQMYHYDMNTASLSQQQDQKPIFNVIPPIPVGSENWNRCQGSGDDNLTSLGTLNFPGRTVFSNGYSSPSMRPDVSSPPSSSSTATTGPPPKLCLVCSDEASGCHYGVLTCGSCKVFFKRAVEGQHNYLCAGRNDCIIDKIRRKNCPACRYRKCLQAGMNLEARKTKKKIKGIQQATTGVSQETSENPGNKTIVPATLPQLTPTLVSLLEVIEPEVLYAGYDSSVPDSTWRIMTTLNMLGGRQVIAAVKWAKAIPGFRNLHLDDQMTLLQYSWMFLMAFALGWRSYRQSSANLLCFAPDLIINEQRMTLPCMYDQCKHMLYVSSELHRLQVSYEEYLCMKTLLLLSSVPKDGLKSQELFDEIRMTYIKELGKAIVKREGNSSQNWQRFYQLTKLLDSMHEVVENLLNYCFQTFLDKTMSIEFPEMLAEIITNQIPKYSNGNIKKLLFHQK
Chain of Ubiquitin carboxyl-terminal hydrolase 1 (Homo sapiens) (O94782 whole entry, looked up): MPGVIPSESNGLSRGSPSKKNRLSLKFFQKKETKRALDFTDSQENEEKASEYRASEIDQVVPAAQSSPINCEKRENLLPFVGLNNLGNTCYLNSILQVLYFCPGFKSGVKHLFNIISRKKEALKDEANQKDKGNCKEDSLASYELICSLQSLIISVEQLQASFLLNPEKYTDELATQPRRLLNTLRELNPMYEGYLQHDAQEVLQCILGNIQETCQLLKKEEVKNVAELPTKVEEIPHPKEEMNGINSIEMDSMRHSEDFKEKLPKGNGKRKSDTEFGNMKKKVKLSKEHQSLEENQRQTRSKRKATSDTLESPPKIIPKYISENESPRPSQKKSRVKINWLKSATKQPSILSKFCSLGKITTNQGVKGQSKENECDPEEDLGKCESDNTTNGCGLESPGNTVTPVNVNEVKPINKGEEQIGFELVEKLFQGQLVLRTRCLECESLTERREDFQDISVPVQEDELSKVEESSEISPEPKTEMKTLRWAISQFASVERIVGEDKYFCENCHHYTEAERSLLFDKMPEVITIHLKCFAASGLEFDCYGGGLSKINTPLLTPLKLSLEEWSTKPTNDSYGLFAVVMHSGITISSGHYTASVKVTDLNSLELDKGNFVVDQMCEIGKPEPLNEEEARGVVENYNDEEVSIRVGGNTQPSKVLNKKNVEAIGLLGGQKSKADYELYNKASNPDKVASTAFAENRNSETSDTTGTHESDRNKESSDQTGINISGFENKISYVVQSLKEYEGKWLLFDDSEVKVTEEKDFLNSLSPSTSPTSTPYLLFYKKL
Chain of Cytochrome P450 1A2 (Homo sapiens) (P05177 whole entry, looked up): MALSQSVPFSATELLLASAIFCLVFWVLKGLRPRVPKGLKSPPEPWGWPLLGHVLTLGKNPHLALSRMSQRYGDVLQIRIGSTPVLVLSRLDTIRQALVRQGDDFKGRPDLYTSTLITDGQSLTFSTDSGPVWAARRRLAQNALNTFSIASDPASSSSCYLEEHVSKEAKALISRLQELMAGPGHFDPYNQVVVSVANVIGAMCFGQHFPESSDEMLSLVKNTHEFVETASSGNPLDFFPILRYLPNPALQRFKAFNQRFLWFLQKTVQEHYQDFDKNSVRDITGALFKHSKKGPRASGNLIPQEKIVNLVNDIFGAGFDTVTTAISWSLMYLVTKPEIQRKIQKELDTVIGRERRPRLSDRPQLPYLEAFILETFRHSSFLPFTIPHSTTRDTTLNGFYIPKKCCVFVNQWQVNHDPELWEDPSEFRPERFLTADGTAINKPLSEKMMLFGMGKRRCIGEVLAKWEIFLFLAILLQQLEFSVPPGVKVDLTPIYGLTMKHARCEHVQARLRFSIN

As for `NCc1ccccc1CC(=O)N[C@@H]1C(=O)N2C(C(=O)O)=C(CSc3nnnn3CC(=O)O)CS[C@@H]12`, the call in experiment [1], in [5] and in experiment [7] was inactive. For the same compound, the Potency entry (in experiment [2]; in experiment [4]; in experiment [8]; with C2A; in the experiment with CP191; in the experiment with CP238) was “inactive” in each case. The Potency entry with CP256, in the experiment with FAB9, in the experiment on JCK and with SC27B was “inactive” throughout. Also, the Potency in [3] was > 20.6 µM (inactive). The activity change, negative = inhibition in experiment [6] was -0.0833% (inactive). The figures for the max response in experiment [6] (setting [14]) and in experiment [6] (setting [15]) were -14.4% and -13.9%, respectively. Besides, the activity, negative = inhibition in [9] (parasite line A) is 1.91% (inactive); in experiment [9] (parasite line B) it was -4.65% (inactive).

Regarding `Cc1onc(-c2ccccc2Cl)c1C(=O)N[C@H]1C(=O)N2[C@H]1SC(C)(C)[C@H]2C(=O)O`, the compound was classed as inactive in experiment [1], in [11], in [5] and in experiment [7]. Also, the results for the activity change, negative = inhibition in experiment [10] (setting [16]) and in experiment [6] were -2.89% (inactive) and -0.309% (inactive), respectively. Also, the Potency in [3] and in experiment [12] was > 20.6 µM (inactive) each time. Moreover, the Potency result (in experiment [4]; in [13]; in experiment [8]; with C2A; in the experiment on CP191; in the experiment on CP238) was “inactive” each time. Further, the Potency result in the experiment on CP256, in the experiment with FAB9, in the experiment with JCK and in the experiment with SC27B was “inactive” throughout. Moreover, the figures for the max response in experiment [6] (setting [14]) and in [6] (setting [15]) were 6.25% and 7.41%, respectively. The activity, negative = inhibition in experiment [9] (parasite line A) was 10.5% (inactive); in experiment [9] (parasite line B), 7.79% (inactive).

In the case of `CC(=O)O[C@@H]1C(=O)[C@@]2(C)[C@H](O)C[C@H]3OC[C@]3(OC(C)=O)[C@@H]2[C@H](OC(=O)c2ccccc2)[C@@]2(O)C[C@H](OC(=O)[C@@H](O)[C@@H](NC(=O)c3ccccc3)c3ccccc3)C(C)=C1C2(C)C` (stereo in doubt), the result in experiment [1], in experiment [11] and in experiment [5] was inactive. The figures for the activity change, negative = inhibition in [10] (at 17.2 µM (top of the series)), in [10] (at 38 µM (top of the series)) and in [6] were 6.42% (inactive), 6.57% (inactive) and -8.68% (inactive), respectively. For the same compound, the Potency in experiment [3] was > 46 µM (inactive) and > 20.6 µM (inactive); in experiment [12] it was > 46 µM (inactive) and > 20.6 µM (inactive). Moreover, in experiment [4], the Potency result is “inactive”. Also, the max response in experiment [6] (setting [14]) was -5.62%; in [6] (setting [15]) it was -13.6%.

Regarding `CCN1CCC[C@@H](OC(=O)C(c2ccccc2)c2ccccc2)C1`, the outcome in experiment [1], in experiment [11] and in [7] was inactive. For the same compound, the activity change, negative = inhibition was -80.8% (active) in experiment [10] (setting [16]) and -6.3% (inactive) in experiment [6]. In addition, the Potency in experiment [3] and in experiment [12] was > 20.6 µM (inactive) each time. For the same compound, the Potency entry (in [4]; in [8]; in the experiment on C2A; in the experiment with CP191; in the experiment on CP238; with FAB9) was “inactive” each time. Moreover, the Potency result in the experiment with JCK and in the experiment with SC27B was “inactive” throughout. Besides, the max response in experiment [6] (setting [14]) is -3.56%; in [6] (setting [15]), -10.4%. Further, the activity, negative = inhibition was 0.857% (inactive) in experiment [9] (parasite line A) and -1.3% (inactive) in experiment [9] (parasite line B).

Regarding `CN[C@H]1[C@@H](O)[C@@H](NC)[C@@H]2O[C@@]3(O)C(=O)C[C@@H](C)O[C@H]3O[C@H]2[C@H]1O`, the call in experiment [1], in [11], in [5] and in [7] was inactive. Further, the values for the activity change, negative = inhibition in [10] (setting [16]) and in experiment [6] were -11.9% (inactive) and 0.684% (inactive), respectively. Besides, the Potency in [3] and in [12] was > 20.6 µM (inactive) each time. Besides, the Potency result (in [4]; in [13]; in experiment [8]; in the experiment with C2A; in the experiment on CP191; in the experiment with CP238) was “inactive” throughout. For the same compound, the Potency result in the experiment with CP256, in the experiment with FAB9, in the experiment on JCK and with SC27B was “inactive” in each case. The values for the max response in experiment [6] (setting [14]) and in experiment [6] (setting [15]) were 1.41% and 2.93%, respectively. Besides, the activity, negative = inhibition was -10.3% (inactive) in [9] (parasite line A) and -0.369% (inactive) in [9] (parasite line B).
